# Data published in the supplement of paper PMC8253809.
# How the values were obtained:
# Assay in all cases: growth inhibition (% activity, log2 RLU normalised to DMSO / staurosporine); higher = more growth inhibition
# Conditions in all cases: 33 µM
# DIPGX29 = tested on: DIPGX29 (H3.3 K27M diffuse intrinsic pontine glioma line)
# In short: (§1)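 In triplicate, pHGG cell lines and H9-derived neural stem cells were treated for 7 days at 37 °C, 5% CO2 with approved drugs at a single final concentration of about 33 μM, added by pin tool. CellTiter-Glo luminescence, after log2 transformation, was normalised on each plate to % activity between solvent and positive control wells. Growth inhibition is reported as the median across replicates.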
# DIPGX37 = tested on: DIPGX37 (H3.3 K27M diffuse intrinsic pontine glioma line)
# In short: as §1
# DIPGX7 = tested on: DIPGX7 (H3.3 K27M diffuse intrinsic pontine glioma line)
# In short: as §1
# DIPGX9 = tested on: DIPGX9 (diffuse intrinsic pontine glioma line)
# In short: as §1
# HGGX39 = tested on: HGGX39 (paediatric high-grade glioma line)
# In short: as §1
# HGGX6 = tested on: HGGX6 (H3.3 G34R paediatric high-grade glioma line)
# In short: as §1
# HNSC = tested on: HNSC
# In short: as §1
# SUDIPGIV = tested on: SUDIPGIV (diffuse intrinsic pontine glioma line)
# In short: as §1
# SUDIPGVI = tested on: SUDIPGVI (diffuse intrinsic pontine glioma line)
# In short: as §1
# SUDIPGXIII = tested on: SUDIPGXIII (diffuse intrinsic pontine glioma line)
# In short: as §1
SMILES,growth inhibition (DIPGX29) [%],growth inhibition (DIPGX37) [%],growth inhibition (DIPGX7) [%],growth inhibition (DIPGX9) [%],growth inhibition (HGGX39) [%],growth inhibition (HGGX6) [%],growth inhibition (HNSC) [%],growth inhibition (SUDIPGIV) [%],growth inhibition (SUDIPGVI) [%],growth inhibition (SUDIPGXIII) [%]
NC[C@H]1CC[C@H](C(=O)O)CC1,-0.318,1.11,0.868,1.09,2.3,0.25,-0.348,-1.18,0.626,-0.00541
NS(=O)(=O)c1cc2c(cc1Cl)N=CNS2(=O)=O,-2.49,-1.85,0.251,-2.53,-3.41,-3.61,-4.62,-3.95,-5.67,0.373
O=C(O)c1cccnc1,0.555,1.13,0.846,1.6,0.355,1.52,-0.701,-0.463,1.65,-1.24
COc1c(C)c2c(c(O)c1C/C=C(\C)CCC(=O)O)C(=O)OC2,19.1,19,12,16.2,18.1,14.7,57.6,10.7,11.8,-4.08
CNCCc1ccccn1,0.924,1.45,1.21,1.11,2.84,1.49,1.31,1.96,4.33,-0.14
NCCS,-2.8,-1.3,-0.687,-1.29,-2.78,-3.18,0.969,-2.89,-5.68,0.354
Cc1cccc(C)c1OCC(C)N (stereo not given),-3.9,-0.481,-1.91,-1.51,-0.858,-1.81,-4.52,-0.767,-2.5,0.823
CC(C)NCC(O)c1ccc(O)c(O)c1 (stereo not given),-3.68,-0.899,-1.64,-0.316,-1.58,0.187,-3.47,-0.959,-4.2,-0.909
O=C1CCC(N2C(=O)c3ccccc3C2=O)C(=O)N1 (stereo not given),-2.65,-1.06,-0.846,-1.66,-0.665,-1.64,-7.47,-2.51,-2.2,-0.0477
CCOC(=O)CC(=O)N1CCSC1COc1ccccc1OC (stereo not given),2.29,3.41,3.11,1.18,5.96,2.78,3.53,4.58,2.42,-0.201
O=C(Nc1c(Cl)cncc1Cl)c1ccc(OC(F)F)c(OCC2CC2)c1,2.05,4.42,2.92,2.71,4.08,2.51,2.92,7.2,6.56,-0.978
Cc1c(N(C)C)c(=O)n(-c2ccccc2)n1C,-0.911,-0.00267,0.576,-1.42,2.61,-1.31,-0.0115,-1.34,-0.66,0.298
O=P(O)(O)C(O)(Cn1ccnc1)P(=O)(O)O,0.235,2.6,0.072,1.97,2.08,1.84,1.26,1.08,4.43,-0.376
COc1ccc(C(=O)CC(=O)c2ccc(C(C)(C)C)cc2)cc1,-1.88,-1.81,-1.16,-0.752,-2.78,-0.501,-0.539,-0.769,-2.64,-0.991
Cc1cc(NC(=O)C2=C(O)c3ccccc3S(=O)(=O)N2C)no1,-3.22,-1.66,-1.69,-3.17,-4.59,-4.04,7.58,-5.37,-10.5,-0.431
CC1=C(CC(=O)O)c2cc(F)ccc2/C1=C\c1ccc([S+](C)[O-])cc1 (stereo not given),1.11,1.67,0.000497,0.866,0.763,2.31,-0.224,0.82,2.02,0.292
CC(/C=C1\SC(=S)N(CC(=O)O)C1=O)=C\c1ccccc1,-1.36,-1.28,-1.21,0.579,-0.83,-0.392,-2.25,-1.67,-1.06,1.76
Cc1ccc(O)c([C@H](CCN(C(C)C)C(C)C)c2ccccc2)c1,-0.51,1.21,-1.14,1.39,7.27,-3.24,8.98,2,1.35,-1.5
Cc1ccnc2c1NC(=O)c1cccnc1N2C1CC1,0.291,2.43,0.516,-1.16,0.921,-1.94,2,1.95,0.484,0.637
CCCCc1ncc(/C=C(\Cc2cccs2)C(=O)O)n1Cc1ccc(C(=O)O)cc1,-0.827,0.563,-1.23,-0.197,0.41,0.268,-1.62,-1.58,0.0226,-13.9
